PubChem BioAssay AID602440 (Sanford-Burnham Center for Chemical Genomics, 2012)
About 2,300 (0.64%) of roughly 360,000 compounds were called active. The full list was thinned out, with actives kept by preference. Values without a mark were called inactive. No stated cut-off is given here; in the data, active means inhibition mostly above about 40% (no sharp cut-off); inactive means mostly below about 27%.

These compounds were tested against Sentrin-specific protease 8 (Homo sapiens) (UniProt Q96LD8) (assay: blockers of SENP8 deneddylase activity – biochemical, fluorescence, Nedd8 protein substrate, uHTS, primary screen (AID 602440)). Conditions: recombinant SENP8, Nedd8 substrate fluorescence; at 20 µM; stronger effect = higher value.
Chain of Sentrin-specific protease 8 (Homo sapiens) (Q96LD8 whole entry, looked up): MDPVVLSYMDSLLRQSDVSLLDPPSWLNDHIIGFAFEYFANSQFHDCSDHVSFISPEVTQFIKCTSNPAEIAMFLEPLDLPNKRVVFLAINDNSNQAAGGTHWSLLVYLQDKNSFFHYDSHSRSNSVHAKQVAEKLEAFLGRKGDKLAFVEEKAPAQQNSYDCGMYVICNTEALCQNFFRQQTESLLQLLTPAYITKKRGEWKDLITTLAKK

SMILES | inhibition
CC(=O)NC(CC(=O)O)c1ccc(F)cc1 (centres undefined) | -2%
O=C(CCN1C(=O)COc2ccccc21)NCCCN1CCN(c2ccc(F)cc2)CC1 | 12.7%
O=C(NCc1ccco1)/C(=C\c1cccc([N+](=O)[O-])c1)NC(=O)c1ccco1 | 9.4%
Cc1[nH][nH]c(=O)c1C(c1ccc(-c2ccc(Cl)cc2)o1)c1c(C)[nH][nH]c1=O | 63.5% (active)
CC(C)C[C@@H](CO)N1CCN(Cc2ccc(O)cc2)CCC1=O | -5%
Oc1ccc(C2Nc3cccc4cccc(c34)N2)cc1 | 63.3% (active)
CC(C)(C)CN1CCNC(=O)C1CC(=O)NC1Cc2ccccc2C1 (centres undefined) | -47.4%
CC1Cc2[nH][nH]c(=O)c2C(C2CC2)O1 (centres undefined) | 19.9%
Cc1ccc(S(=O)(=O)NC(C)C(=O)Nc2ccccc2C(=O)N2CCCC2)cc1 (centres undefined) | 20.9%
CC1=NOC(=O)/C1=C\c1ccccc1 | 42.9% (active)
CCN1CCC(O)(/C=C/c2ccc(C)cc2)C(C(=O)/C=C/c2ccc(C)cc2)C1 (centres undefined) | 16.7%
CCOC(=O)CNC(=O)CN1C(=O)CCSc2ccccc21 | 16.5%
CC(C)CC[n+]1ccn(C2=C([O-])c3ccccc3C(=O)/C2=N\S(=O)(=O)c2ccccc2)c1 | 54% (active)
O=P(O)(CP(=O)(c1ccccc1)c1ccccc1)c1ccccc1O | 41.1% (active)
Cc1ccc(NS(=O)(=O)c2ccc3c(c2)oc(=O)n3C)c(C)c1 | 12.2%
Cc1ccc(Nc2nc(CSc3nnc(-c4ccncc4)n3-c3ccccc3C)cs2)cc1 | 11.2%
CCCOc1cccc(C(=O)Nc2ccccc2C(=O)N2CCN(C)CC2)c1 | 4.7%
CNC(=O)COc1ccc(S(=O)(=O)Nc2ccccc2)cc1 | 3.4%
O=c1ccn([C@@H]2O[C@H](CNS(=O)(=O)c3cc4ccccc4s3)[C@@H](O)[C@H]2O)c(=O)[nH]1 | 7.7%
COc1ccc(CN2CN(C(C)C)CSC2=S)cc1 | 6.1%

SMILES | inhibition
C/C(N)=C(/C#N)C(=O)COC(=O)c1cc(-c2cccc(Br)c2)nc2ccccc12 | -25.4%
O=C(Cc1ccccc1)Nc1ccc(C(=O)Nc2ccccc2C(=O)O)cc1 | -13.4%
COc1ccccc1C(CNC(=O)c1cccc(NS(=O)(=O)c2ccc(Br)cc2)c1)N(C)C (centres undefined) | 0.9%
C[C@H](NC(=O)CC[C@H]1O[C@@H](n2ccc(=O)[nH]c2=O)[C@H](O)[C@@H]1O)c1cccc2ccccc12 | 20.1%
CCN1C(=O)C(CC(=O)Nc2cc(C)ccc2C)SC1=Nc1ccc(S(N)(=O)=O)cc1 (centres undefined) | 13.6%
CCN(CC)CCOC(=O)c1ccc(NC(=O)CNC(=O)c2ccccc2)cc1 | 7%
O=C(NCCOc1ccccc1)c1ccccc1F | 5.5%
CCc1cc2c(SCC(=O)Nc3ncc(Cl)c(C)c3Cl)ncnc2s1 | -2.9%
COC(=O)Cn1c(=NC(=O)c2cc(OC)c(OC)c(OC)c2)sc2cc(OC)ccc21 | -398%
COC(=O)C1=C(C)NC(=S)NC1c1ccc(OCC(=O)N2CC(C)OC(C)C2)c(OC)c1 (centres undefined) | 3.3%
Cn1nc(C(F)(F)F)c(C(=O)Nc2cccc(C(F)(F)F)c2)c1SCc1ccc(Cl)cc1 | 5.4%
O=C(NCCN1CCOCC1)C1CCN(S(=O)(=O)c2ccccc2)CC1 | 18%
CCCNC(=O)CCn1cc(-c2ccc(OC)cc2)nc1CCN | -0.4%
CC(=O)c1cnc(SCCN2C(=O)c3ccccc3C2=O)nc1C | 9.5%
C#CCOc1ccccc1/C=C1/C(=O)ON=C1C | 13.5%
COC(=O)C1=C(C)N(C)C(=S)NC1c1cc(OC)ccc1OC (centres undefined) | 10%
COc1ccc(NC(=O)/C(N=Nc2cccc(S(=O)(=O)Nc3ccc(SC(F)F)cc3)c2)=C(\C)O)cc1 | 38.3% (active)
CCOC(=O)C1CCCCN1Cc1ccc(OC)c(OC)c1OC (centres undefined) | -4.4%
CCOC(=O)c1c(C)oc(C)c(C(=O)OCC)c1=O | 11.2%
Cc1ccc(S(=O)(=O)/N=C2\C=C(NS(=O)(=O)c3ccc(C)cc3)C(=O)c3ccccc32)cc1 | 89.9% (active)

SMILES | inhibition
COc1cc(NC(=O)c2cc([N+](=O)[O-])ccc2Br)ccc1NC(=O)c1ccco1 | 32.3%
NNC(=O)CNC(c1ccccc1)c1cc(Cl)ccc1NC(=O)c1ccccc1 (centres undefined) | 2.6%
Cc1cccc(N(Cc2ccccc2)C(=O)c2ccccc2F)c1 | 10.3%
COc1ccc(CCNC(=O)CN(c2ccccc2)S(C)(=O)=O)cc1 | 13.5%
CCNc1nc(N)nc(Oc2ccc(OCC)nn2)n1 | 6.3%
Cc1cc(C)cc(NC(=O)NC2CCCCCCC2)c1 | 1.8%
CCc1ccccc1NC(=S)Nc1cc(OC)c(NC(=O)C(C)C)cc1OC | 22.3%
COc1ccc(C(=O)NC(=S)N2CCCCC2c2cccnc2)cc1OC (centres undefined) | 8.4%
CCOCCCn1c(NN)nc2ccccc2c1=O | 34% (active)
O=C(Nc1ccc2c(c1)[C@@H]1C[C@@H](CC(=O)N3CCCCC3)O[C@@H](CO)[C@@H]1O2)NC1CCCCC1 | 15.5%
O=C(NCCCN1CCN(c2ccc(F)cc2)CC1)Nc1ccc([N+](=O)[O-])cc1 | 44.8% (active)
Cn1c(C(=O)O)ccc1S(=O)(=O)N(Cc1ccccc1)Cc1ccccc1 | -7%
O=[N+]([O-])c1ccc(C=Nc2ccc(Cl)cc2Cl)s1 | 69% (active)
Cc1ccc(C(=O)N/N=C\c2cc(Br)c(Br)o2)cn1 | 58.6% (active)
O=C1NNC(c2ccccc2)=N/C1=C\c1ccc(Cl)cc1 | 64% (active)
CN(C(=O)CN1C(=O)/C(=C/c2ccc(Cl)cc2)SC1=S)C1CCS(=O)(=O)C1 (centres undefined) | 23.9%
CC(C)c1ccc(NC(=O)[C@@H](NC(=O)N2CC(=O)Nc3ccccc32)C(C)C)cc1 | 8.3%
Nc1ncnc2c1ncn2[C@@H]1O[C@H](CNC(=O)[C@H](N)Cc2cccnc2)[C@@H](O)[C@H]1O | 6.7%
CCOCCCn1c(SCC(=O)Nc2cc(OC)ccc2OC)nc2ccccc2c1=O | -19.4%
